In PubChem BioAssay (NCI) one finds growth data, which are given here for nine molecules.

Compounds without any hit were thinned out: in the full panel of roughly 83,000, 20% have a hit.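 96-well plates, one dose, 48 hours. Percent growth reported; active if below 10.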 Unmarked numbers belong to inactive results. Active and inactive are the calls of the source.

Test systems include SK-MEL-2 melanoma; EKVX NSCLC; SN12C renal; UO-31 renal; TK-10 renal; ACHN renal; CAKI-1 renal; A498 renal; CCRF-CEM leukemia; MOLT-4 leukemia; RPMI-8226 leukemia; OVCAR-8 ovarian; OVCAR-5 ovarian; OVCAR-4 ovarian; SK-OV-3 ovarian; OVCAR-3 ovarian; HS 578T breast; NCI/ADR-RES ovarian; IGROV1 ovarian.
What all share (test): NCI-60 one-dose screen, 48 h (100 = growth as untreated, 0 = no growth, -100 = all killed)
Common to all, as to details: 10 µM unless noted

With `COc1ccc(-c2nc3sccn3c2-c2cc(-c3cc(OC)c(OC)c(OC)c3)on2)cc1`, the growth in the experiment on SK-MEL-2 melanoma was 142%; in the experiment on EKVX NSCLC it was 98.9%; in the experiment with SN12C renal, 105%; in the experiment with UO-31 renal, -60.9% (active); in the experiment with TK-10 renal, 162%; with ACHN renal, 98.7%. Also, the growth in the experiment on CAKI-1 renal is 127%; in the experiment with A498 renal, 74.4%; with CCRF-CEM leukemia it was 34.6%; in the experiment with MOLT-4 leukemia it was 40.3%; in the experiment with RPMI-8226 leukemia, 41.5%; in the experiment on OVCAR-8 ovarian, 94.6%. Further, the growth is 124% with OVCAR-5 ovarian; 84.4% in the experiment with OVCAR-4 ovarian; 92.2% in the experiment with SK-OV-3 ovarian; 76% with OVCAR-3 ovarian; 92.5% with HS 578T breast; 87.5% with NCI/ADR-RES ovarian.

Regarding `C[C@H]1[C@H]2[C@H]3CC[C@@H]4[C@@]5(C)C/C(=C/c6ccco6)C(=O)C(C)(C)[C@@H]5CC[C@@]4(C)[C@]3(C)CC[C@]23CO[C@]1(C)[C@@H](C(=O)/C=C\c1ccco1)C3`, the growth with SK-MEL-2 melanoma is 65.6%; with EKVX NSCLC it was 107%; in the experiment on SN12C renal, 90.4%; with UO-31 renal, 71.5%; with TK-10 renal it was 103%; in the experiment on ACHN renal, 68.4%. The growth was 69% in the experiment with CAKI-1 renal; 123% in the experiment on A498 renal; 100% in the experiment with CCRF-CEM leukemia; 100% in the experiment with MOLT-4 leukemia; 78% in the experiment with RPMI-8226 leukemia; 98.8% in the experiment on OVCAR-8 ovarian. In addition, the growth in the experiment on OVCAR-5 ovarian was 113%; with SK-OV-3 ovarian it was 108%; with IGROV1 ovarian, 101%; in the experiment on OVCAR-3 ovarian, 103%; in the experiment with HS 578T breast it was 94%; in the experiment on NCI/ADR-RES ovarian, 108%.

In the case of `C=C(C)[C@@H]1CC=C2c3sc(-c4ccc(C)cc4)nc3C[C@@H](C)[C@]2(C)C1`, the growth is 105% with SK-MEL-2 melanoma; 95.1% in the experiment on EKVX NSCLC; 98.8% in the experiment with SN12C renal; 78% with UO-31 renal; 113% in the experiment with TK-10 renal; 102% in the experiment on ACHN renal. Besides, the growth was 90.6% in the experiment on CAKI-1 renal; 106% with A498 renal; 99.4% in the experiment with CCRF-CEM leukemia; 98% in the experiment with MOLT-4 leukemia; 109% with RPMI-8226 leukemia; 99.3% in the experiment on OVCAR-8 ovarian. Also, the growth was 101% in the experiment with OVCAR-5 ovarian; 97.5% in the experiment on SK-OV-3 ovarian; 109% in the experiment on IGROV1 ovarian; 104% in the experiment on OVCAR-3 ovarian; 100% with HS 578T breast; 106% in the experiment with NCI/ADR-RES ovarian.

As for `N#Cc1c2c(nn(-c3ccccc3)c1=O)C(O)=C([N+](=O)[O-])C(c1ccccc1)C2` (centres undefined), the growth in the experiment on SK-MEL-2 melanoma is 89%; in the experiment on EKVX NSCLC it was 83.8%; in the experiment on SN12C renal, 89.7%; with UO-31 renal, 64%; in the experiment on TK-10 renal it was 99.1%; with ACHN renal it was 74.3%. Moreover, the growth in the experiment with CAKI-1 renal was 81.9%; with A498 renal, 90.7%; in the experiment with CCRF-CEM leukemia it was 58%; with MOLT-4 leukemia it was 67.5%; in the experiment on RPMI-8226 leukemia, -6.06% (active); in the experiment with OVCAR-8 ovarian, 81.6%. Further, the growth in the experiment on OVCAR-5 ovarian is 110%; with OVCAR-4 ovarian, 73.8%; in the experiment on IGROV1 ovarian, 50.6%; in the experiment on OVCAR-3 ovarian, 76.4%; in the experiment with HS 578T breast, 91%; in the experiment with NCI/ADR-RES ovarian, 93.5%.

With `C[C@@H]1N=C(c2ccc3ccccc3n2)Nc2nc3ccccn3c2C1=O`, the growth in the experiment on SK-MEL-2 melanoma is 109%; with EKVX NSCLC, 77.7%; in the experiment with SN12C renal, 95.6%; in the experiment on UO-31 renal, 70.1%; with TK-10 renal, 142%; in the experiment with ACHN renal it was 85.7%. The growth with CAKI-1 renal is 82.1%; with A498 renal, 108%; in the experiment on CCRF-CEM leukemia it was 115%; in the experiment with MOLT-4 leukemia, 100%; in the experiment with RPMI-8226 leukemia, 93.8%; in the experiment with OVCAR-8 ovarian, 101%. Besides, the growth in the experiment on OVCAR-5 ovarian is 106%; in the experiment with OVCAR-4 ovarian, 89.5%; in the experiment with IGROV1 ovarian, 66.3%; in the experiment with OVCAR-3 ovarian it was 109%; in the experiment on NCI/ADR-RES ovarian, 93.6%.

Take `Cc1ccc(S(=O)(=O)Oc2cc(OS(=O)(=O)c3ccc(C)cc3)cc(OS(=O)(=O)c3ccc(C)cc3)c2)cc1`: the growth was 91.5% with SK-MEL-2 melanoma; 106% in the experiment on EKVX NSCLC; 107% in the experiment with SN12C renal; 71.8% in the experiment on UO-31 renal; 156% with TK-10 renal; 114% in the experiment with ACHN renal. Further, the growth was 84.2% in the experiment with CAKI-1 renal; 96.9% in the experiment on A498 renal; 95.7% with CCRF-CEM leukemia; 82.2% with MOLT-4 leukemia; 88.6% with RPMI-8226 leukemia; 107% in the experiment with OVCAR-8 ovarian. For the same molecule, the growth in the experiment on OVCAR-5 ovarian is 105%; in the experiment with OVCAR-4 ovarian, 93.2%; in the experiment with SK-OV-3 ovarian it was 101%; with HS 578T breast, 95.8%; in the experiment with NCI/ADR-RES ovarian, 95.6%.

In the case of `O=[N+]([O-])c1ccc(N2c3ccncc3Sc3ccncc32)cc1`, the growth was 93.8% with SK-MEL-2 melanoma; 88.7% with EKVX NSCLC; 99% with SN12C renal; 56.9% in the experiment on UO-31 renal; 105% in the experiment with TK-10 renal; 93.7% with ACHN renal. Further, the growth in the experiment with CAKI-1 renal is 87.8%; in the experiment on A498 renal, 112%; in the experiment on CCRF-CEM leukemia, 101%; with MOLT-4 leukemia, 104%; with RPMI-8226 leukemia, 93.5%; with OVCAR-8 ovarian it was 87%. Moreover, the growth in the experiment with OVCAR-5 ovarian was 118%; in the experiment with OVCAR-4 ovarian, 109%; in the experiment on SK-OV-3 ovarian it was 116%; in the experiment with HS 578T breast, 104%; in the experiment with NCI/ADR-RES ovarian, 106%.

Consider `C[C@]12CC[C@@H]3c4cc(OC(F)F)c(O)cc4CC[C@H]3[C@@H]1CC[C@@H]2OS(N)(=O)=O`, for which the growth with SK-MEL-2 melanoma was 42.1%; in the experiment on EKVX NSCLC it was 24.6%; in the experiment with SN12C renal, 44.2%; in the experiment with UO-31 renal, 38.2%; with TK-10 renal it was 93.2%; with ACHN renal it was 50.7%. The growth with CAKI-1 renal was 34.5%; in the experiment with A498 renal, -7.08% (active); with CCRF-CEM leukemia it was 16.6%; with MOLT-4 leukemia, 25.3%; in the experiment with RPMI-8226 leukemia it was 26.6%; in the experiment with OVCAR-8 ovarian, 39.3%. Also, the growth in the experiment with OVCAR-5 ovarian was 57.5%; in the experiment with OVCAR-4 ovarian, 67.7%; in the experiment on SK-OV-3 ovarian, 39.7%; in the experiment on IGROV1 ovarian it was 37.1%; in the experiment with HS 578T breast, 32.5%; with NCI/ADR-RES ovarian it was 12.5%.

Regarding `CCC1(C2CCCC2)NC(=O)NC1=O` (centres undefined), the growth in the experiment with SK-MEL-2 melanoma was 102%; in the experiment with EKVX NSCLC, 105%; in the experiment on SN12C renal, 99%; with UO-31 renal, 87.4%; with TK-10 renal it was 113%; with ACHN renal, 93.8%. Moreover, the growth was 100% in the experiment with CAKI-1 renal; 100% in the experiment with A498 renal; 87.8% with CCRF-CEM leukemia; 110% with MOLT-4 leukemia; 91.3% with RPMI-8226 leukemia; 109% in the experiment on OVCAR-8 ovarian. The growth is 80.5% in the experiment on OVCAR-5 ovarian; 113% in the experiment on OVCAR-4 ovarian; 112% with SK-OV-3 ovarian; 97.5% with IGROV1 ovarian; 98.9% with HS 578T breast; 109% in the experiment with NCI/ADR-RES ovarian.
